# Results reported in PubChem BioAssay AID556 (SRMLSC, 2006).
# In all, about 65,000 compounds went through this assay and about 320 (0.49%) were called active.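 Rule for the calls: active = the 320 compounds with the highest percent inhibition in the single-dose primary screen, excluding strongly autofluorescent ones (cut at about 32% in these data); inactive = the rest, inconclusive results apart.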 The entries come from a sample that favours actives as a whole.
# Tested on: diphosphomevalonate decarboxylase (Streptococcus pneumoniae D39)
# Experiment: diphosphomevalonate decarboxylase activity blockers – biochemical, PK/LDH-coupled NADH fluorescence, primary screen (AID 556);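 for inhibition: kinetic rate of NADH fluorescence loss reporting ADP formed by the decarboxylase; 0% = full reaction rate with carrier and 100% = no-substrate background rate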
# Settings: purified DPM-DC, at 10 µM
# [1] = stronger effect = higher value unless noted
# [2] = measured here: pilot screen trials, stronger effect = higher value
smiles,measurement,setting,value
c1ccc(CCc2nc(-c3ccncc3)no2)cc1,inhibition,[1],inactive
Cc1ccccc1CN1CCN(CC(=O)NCc2ccccn2)C1=O,inhibition,[1],inactive
COc1ccc2c(c1)C(C)=CC(C)(C)N2C(=O)CNCc1ccc2c(c1)OCO2,inhibition,[1],7% (inactive)
CC(C)c1nc2oc3c(N4CCN(C)CC4)ncnc3c2c2c1CCC2,inhibition,[1],inactive
Cc1cccc(C)c1NC(=O)CCCSc1nnc(-c2ccco2)n1-c1ccccc1,inhibition,[1],inactive
NC(=O)c1ccsc1NC(=O)c1ccco1,inhibition,[1],9% (inactive)
Cc1cc(C)c(C#N)c(SCS(=O)c2ccc(C(C)(C)C)cc2)n1 (stereo unspecified),inhibition,[1],inactive
O=C(CCS(=O)(=O)c1cccc2nonc12)NCCc1ccccc1Cl,inhibition,[1],inactive
COCCCN1C(=O)c2ccc(C(=O)Nc3ccc(OC)cc3OC)cc2C1=O,inhibition,[1],inactive
CCC1=C(C(=O)OC)C(c2cc(OC)ccc2OC)C(C#N)=C(N)O1 (stereo unspecified),inhibition,[1],"0% [measured here: pilot screen trials, stronger effect = higher value]"
same,outcome,[1],inactive
CCCN1C(=O)C(NC(C)=O)c2cc(OC)ccc21 (stereo unspecified),inhibition,[1],40% (active)
CCC(=O)c1ccc(OCC(O)CN2C(=O)NC(C)(C)C2=O)cc1 (stereo unspecified),inhibition,[1],inactive
CC1(C)CC(=O)C=C(NCc2ccncc2)C1,inhibition,[1],"2.5% [measured here: pilot screen trials, stronger effect = higher value]"
same,outcome,[1],inactive
Cn1c(=NC(=O)C2CC2)sc2cc(F)cc(F)c21,inhibition,[1],inactive
Cn1c(=NC(=O)c2ccco2)sc2cccc(F)c21,inhibition,[1],37% (active)
CCCC(=O)N=c1sc2cccc(F)c2n1C,inhibition,[1],inactive
c1ccc(-n2ncc3c2ncn2c(C4CCCCC4)nnc32)cc1,inhibition,[1],inactive
CC(=O)Nn1cc2c(=O)n(C)c(=O)n(C)c2c1,inhibition,[1],inactive
COc1cc(C(=O)N(Cc2ccc(N(C)C)cc2)C2CCS(=O)(=O)C2)cc(OC)c1OC (stereo unspecified),inhibition,[1],inactive
COc1ccc(OCC(=O)N2CCOCC2)cc1,inhibition,[1],inactive
CCCCOC(=O)Nc1nccs1,inhibition,stronger effect = higher value,1% (inactive)
same,inhibition,[2],4.5%
CN(C)CCNC(CC(=O)Nc1ccc(Cl)c(Cl)c1)C(=O)O (stereo unspecified),inhibition,[1],inactive
COc1cc(Cl)cc(C2NC(=O)NC(C)=C2C(=O)NCc2ccccc2)c1O (stereo unspecified),inhibition,[1],12% (inactive)
CCOc1ccc(C2C(C(=O)NC)=C(C)Nc3nc4ccccc4n32)cc1OC (stereo unspecified),inhibition,[1],inactive
Cc1onc(-c2ccccc2)c1C(=O)Nc1ccccc1C#N,inhibition,[1],5% (inactive)
CC(=O)N1CCc2cc(S(=O)(=O)Nc3ccccc3N3CCN(C)CC3)ccc21,inhibition,[1],1% (inactive)
CC(c1cccnc1)N(CCN(C)C)C(=O)Nc1ccc(Cl)c(Cl)c1 (stereo unspecified),inhibition,[1],inactive
COc1ccc(C(CNC(=O)c2cccnc2SC)N2CCOCC2)cc1 (stereo unspecified),inhibition,[1],inactive
COc1cc(C2C(C(=O)Nc3ccccc3OC)=C(C)Nc3ncnn32)ccc1O (stereo unspecified),inhibition,[1],inactive
Cc1cc(NC(=O)CSc2nnc(-c3ccc(Cl)s3)o2)no1,inhibition,[1],inactive
COc1ccc(OCCCC(=O)Nc2nnc(C3CCCO3)s2)cc1 (stereo unspecified),inhibition,[1],inactive
O=C(Nc1ccccc1N1CCN(C(=O)c2ccccc2)CC1)c1ccc2c(c1)OCO2,inhibition,[1],inactive
Cc1ccc(C)c(S(=O)(=O)N2CC(=O)Nc3ccccc32)c1,inhibition,[1],inactive
COc1ccc(S(=O)(=O)N2CCOCC2)cc1C(=O)Nc1nc2ccccc2s1,inhibition,[1],6% (inactive)
N#Cc1cccc(NC(=O)CCC2CCCC2)c1,inhibition,[1],inactive
CCCCn1nc(C(=O)N2CCc3ccccc32)c2ccccc2c1=O,inhibition,stronger effect = higher value,4% (inactive)
same,inhibition,[2],2%
Cc1cc(C)nc(SCc2nnc(SCC(=O)OC3CCCCC3)o2)n1,inhibition,[1],inactive
Cc1nc(C)c(C(=O)Nc2cccc(C)c2C)o1,inhibition,[1],inactive
COc1ccc(CCNC(=O)CN2CCC(n3nnc4cc(F)ccc43)CC2)cc1OC,inhibition,[1],inactive
COc1ccc(C2CC(c3ccc(Cl)cc3Cl)Nc3nc(N)nn32)cc1OC (stereo unspecified),inhibition,[1],inactive
Cc1ccc(C(=O)N2CCCCCC2)cc1Br,inhibition,[1],inactive
COc1ccc(OC)c(NC(=O)CN2CCN(C(=O)c3ccco3)CC2)c1,inhibition,[1],inactive
Cc1cc(=O)cc(C)[nH]1,inhibition,[1],42% (active)
CC(=O)c1cc(-c2ccccc2)[nH]c1N1CCCC1,inhibition,[1],1% (inactive)
CCOC(=O)CNC(=O)CSc1nnc(COc2ccc(Cl)cc2)n1CC,inhibition,[1],2% (inactive)
O=C(Oc1ccccc1)c1ccc2nccnc2c1,inhibition,[1],inactive
CCOC(=O)c1c(-n2cnnn2)sc(C)c1C,inhibition,[1],2% (inactive)
O=C1[C@@H]2C(Cc3ccc(O)cc3)NC3(C(=O)Nc4ccc(F)cc43)[C@@H]2C(=O)N1c1ccc(F)cc1 (stereo partly specified),inhibition,[1],inactive
COc1ccc2[nH]c(=O)c(CN(CC3CCCO3)C(=O)Nc3ccccc3)cc2c1 (stereo unspecified),inhibition,[1],33% (active)
COc1cccc(C2/C(=C(/O)c3ccncc3)C(=O)C(=O)N2CCCN(C)C)c1 (stereo unspecified),inhibition,[1],16% (inactive)
Cc1nc(SCC(=O)Nc2cc(C)on2)c2c(C)c(C)sc2n1,inhibition,[1],inactive
N#CCCN1CCN(S(=O)(=O)c2ccc(S(=O)(=O)N3CCCC3)cc2)CC1,inhibition,[1],7% (inactive)
COc1ccc(-n2nnc3c(=O)n(CC(=O)N4CCC(Cc5ccccc5)CC4)cnc32)cc1,inhibition,[1],inactive
Cc1cc(C)cc(OCc2nnc(SCC(=O)OC3CCCCC3)o2)c1,inhibition,[1],inactive
O=C(O)c1ccc(-n2cccc2)cc1O,inhibition,[1],1% (inactive)
O=C(O)CCCC(=O)Nc1ccccc1-n1ccnc1,inhibition,[1],inactive
COc1ccc(S(=O)(=O)N2CCC(C(=O)N3CCc4ccccc4C3)CC2)cc1OC,inhibition,[1],inactive
CC1(C)CC(CCC(=O)Nc2ccccc2Cl)C(=O)O1 (stereo unspecified),inhibition,[1],inactive
Cn1c2c(c(=O)n(C)c1=O)C1c3ccccc3OCC1C(C)(C)O2 (stereo unspecified),inhibition,[1],10% (inactive)
COc1ccc2[nH]c(=O)c(CN(Cc3nnnn3CCc3ccccc3)CC3CCCO3)cc2c1 (stereo unspecified),inhibition,[1],2% (inactive)
Cc1ccc2cc3cc(C(=O)N4CCCCCC4)oc3nc2c1,inhibition,[1],33% (active)
CC(C)c1nc(-c2ccccn2)no1,inhibition,[1],inactive
CCOC(=O)c1ccc(N2C(=O)CC(N3CC(C)OC(C)C3)C2=O)cc1 (stereo unspecified),inhibition,[1],inactive
CCOC(=O)CCCNC(=O)CN1C(=O)NC(CCc2ccccc2)C1=O (stereo unspecified),inhibition,[1],inactive
CCOC(=O)c1ccc(N2C(=O)CC(Sc3nc(O)c(CC)c(=O)[nH]3)C2=O)cc1 (stereo unspecified),inhibition,[1],inactive
O=C(c1cc(-c2cccs2)on1)N1CCCCC1,inhibition,[1],inactive
O=C(c1cc(-c2cccc(O)c2)on1)N1CCc2ccccc2C1,inhibition,[1],1% (inactive)
Cc1ccc(N2CCN(c3ccc(C)cc3)C2c2ccccn2)cc1,inhibition,[1],inactive
CSc1ccc(NC(=O)N2CC(C)OC(C)C2)cc1 (stereo unspecified),inhibition,[1],inactive
CN(CC(=O)NC1CCCCC1)S(=O)(=O)c1cccc2cccnc12,inhibition,[1],inactive
COc1cc(Cl)c(S(=O)(=O)N2CCN(Cc3ccc4c(c3)OCO4)CC2)cc1Cl,inhibition,[1],inactive
COc1ccc(-n2c(Cc3cccn3C)nnc2SCC(=O)Nc2cc(C)cc(C)c2)cc1,inhibition,[1],inactive
Cc1cc(=O)[nH]c(=S)[nH]1,inhibition,[1],inactive
CCC(c1nnnn1Cc1ccccc1)N(Cc1cc2cc(OC)ccc2[nH]c1=O)CC1CCCO1 (stereo unspecified),inhibition,[1],5% (inactive)
CC(=O)NCC(=O)N(C)C(C(=O)Nc1ccc2c(c1)OCCO2)c1ccccc1 (stereo unspecified),inhibition,[1],inactive
O=C(CSc1nnnn1C1CCCC1)Nc1ccc2c(c1)OCCO2,inhibition,[1],inactive
CCOC(=O)c1sc(NC(=O)c2cc(S(=O)(=O)N3CCOCC3)ccc2C)nc1C,inhibition,[1],11% (inactive)
Cc1ccc(S(=O)(=O)N2CCCC2C(=O)NCc2ccco2)cc1 (stereo unspecified),inhibition,[1],4% (inactive)
CCOc1ccc(/C(O)=C2/C(=O)C(=O)N(Cc3cccnc3)C2c2ccc(N(C)C)cc2)c(C)c1 (stereo unspecified),inhibition,[1],2% (inactive)
CCOc1ccccc1N(CC(=O)Nc1ccccc1C(=O)OC)S(C)(=O)=O,inhibition,[1],inactive
CCOC(=O)CSc1nccc(N(C)C)c1C#N,inhibition,[1],inactive
O=C1NC2(CCCCC2)N=C1c1ccccc1,inhibition,[1],inactive
CCOc1ccc(-c2nnn(CC(=O)N3CCN(c4ccc(F)cc4)CC3)n2)cc1OCC,inhibition,[1],"0% [measured here: pilot screen trials, stronger effect = higher value]"
same,outcome,[1],inactive
Cc1ccc(N(C(=O)CC2NC(=O)NC2=O)C2(C(=O)NC3CCCC3)CCCCC2)cc1 (stereo unspecified),inhibition,[1],inactive
CCOC(=O)/C=c1\s/c(=C\c2ccccc2OC)c(=O)n1CC(=O)N1CCOCC1,inhibition,[1],4% (inactive)
Cc1oc(-c2ccccc2F)nc1CS(=O)(=O)CC(=O)NCCCN(C)C1CCCCC1,inhibition,[1],9% (inactive)
